The panel holds about 79,000 compounds, 15% with a hit somewhere; the sample as a whole holds those more often. Calls of active or inactive are those of the source. Rule as the data show it: active = growth inhibition above about 70%; inactive = the rest.
Key:
[1] = NCI Yeast Anticancer Drug Screen. Data for the rad50 strain (AID 155);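 also: 0% = growth of vehicle-only cultures of the same strain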; details: S. cerevisiae rad50 strain growth inhibition; at 50.0 µM; stronger effect = higher value
Outline: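 Growth of the mutant yeast was measured after compound exposure and referenced to vehicle-treated cultures.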

[2] = NCI Yeast Anticancer Drug Screen. Data for the mec2-1 strain (AID 157); details: S. cerevisiae mec2-1 strain, at 50.0 µM, stronger effect = higher value
Outline: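 Vehicle-treated cultures served as reference for growth inhibition of compound-exposed mec2-1 yeast.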

[3] = NCI Yeast Anticancer Drug Screen. Data for the sgs1 mgt1 strain (AID 161);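 also: 0% = growth of cultures given vehicle only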; details: S. cerevisiae sgs1 mgt1 strain, at 50.0 µM, stronger effect = higher value
Outline: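 Genetically altered yeast, compound exposure, growth inhibition relative to vehicle.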

[4] = NCI Yeast Anticancer Drug Screen. Data for the cln2 rad14 strain (AID 165);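 also: 0% = growth equal to vehicle treated cultures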; details: S. cerevisiae cln2 rad14 strain, at 50.0 µM, stronger effect = higher value
Outline: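 Each compound was tested on cln2 rad14 yeast. Inhibition of growth was calculated against vehicle-exposed controls.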

[5] = NCI Yeast Anticancer Drug Screen. Data for the bub3 strain (AID 167); details: S. cerevisiae bub3 mutant strain, at 50.0 µM, stronger effect = higher value
Outline: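 Whole-cell yeast assay. The mutant strain was incubated with compounds, and growth inhibition was determined by comparison with vehicle-treated cells.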

[6] = NCI Yeast Anticancer Drug Screen. Data for the mlh1 rad18 strain (AID 175); details: S. cerevisiae mlh1 rad18 strain growth inhibition; at 50.0 µM; stronger effect = higher value
Outline: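 Vehicle-treated cultures served as the reference for growth inhibition in a yeast strain carrying DNA damage repair alterations exposed to each compound.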

Measured: growth inhibition

CCCCCCCCCCCCCCCC(=O)ON1C(=S)NC(C)(c2ccccc2)C1=S (configuration not stated)
inactive: [1] -0.65% | [2] 5.45% | [3] 9.15% | [4] -4.05% | [5] 13.4% | [6] -17.6%

CCC1C(=O)N(C)c2ccccc21 (configuration not stated)
inactive: [1] -2.15% | [2] -9.6% | [3] -10.1% | [4] 1.55% | [5] -19.3% | [6] 13.2%

Cc1ccc(S(=O)(=O)N/N=C2/C(=O)NC(=O)C(=O)C2c2nc3ccccc3s2)cc1 (configuration not stated)
inactive: [1] 12.4% | [2] -2.6% | [3] 13.6% | [4] -19.1% | [5] 8.45% | [6] 12.4%

Cc1ccc(C)c(NS(=O)(=O)c2ccc(Cl)c([N+](=O)[O-])c2)c1
active: [1] 97.1% | [2] 98.2% | [3] 97.8% | [4] 96.8% | [5] 97.9% | [6] 98%

Cc1cc(C)cc(C(=O)OC2CCCC2)c1
inactive: [1] 1.2% | [2] 0.35% | [3] -3.85% | [4] 4.5% | [5] -5.2% | [6] 22.9%

CC1CCC2(CC1)N=C1CCC(C)CC1C1(CCC(C)CC1)N2 (configuration not stated)
inactive: [1] -22.4% | [2] 0.25% | [3] -32.9% | [4] -23.1% | [5] -13.2% | [6] -11.1%

C[n+]1ccc2ccccc2c1C#N
inactive: [1] 2.55% | [2] 10.6% | [3] -3.75% | [4] -0.35% | [5] 0.35% | [6] 14.9%

COC(=O)N/N=C/c1c[nH]c2ccccc12
inactive: [1] -5.15% | [2] -17.6% | [3] -9.65% | [4] -97% | [5] -17.4% | [6] -24.6%

CN(C)c1cc[n+](-c2c([O-])c3ccccc3n(-c3ccccc3)c2=O)cc1
inactive: [1] 20.1% | [2] 6.1% | [3] 14.2% | [4] 12.7% | [5] 4.8% | [6] 21%

COCCOC(=O)Nc1c(Cl)cccc1Cl
inactive: [1] 1.45% | [2] -18.5% | [3] -8.35% | [4] 5.3% | [5] -25.6% | [6] -8.2%

CC1(C)OC(C(CCl)OS(C)(=O)=O)C(C(CCl)OS(C)(=O)=O)O1 (configuration not stated)
inactive: [1] 4.2% | [2] -6.1% | [3] -5.7% | [4] 24.9% | [5] -3.5% | [6] 6.95%

CCCCCCCCCCCCCCCC(=O)OCC(COP(=O)(O)OC1CCC2(C)C(=CCC3C2CCC2(C)C(C(C)CCCC(C)C)CCC32)C1)OC(=O)CCCCCCCCCCCCCCC (configuration not stated)
inactive: [1] 1.9% | [2] 4.05% | [3] 22.2% | [4] -5.5% | [5] -3.1% | [6] -4.8%

CC(=O)Nc1ccc2ccccc2c1
inactive: [1] 7.15% | [2] 5.4% | [3] 0.3% | [4] -25.1% | [5] -4.1% | [6] 1.4%

C=C(c1ccccc1)N1N=NC2CCOC21 (configuration not stated)
inactive: [1] -4.25% | [2] -10% | [3] 4.2% | [4] -20.6% | [5] -16.8% | [6] -8.65%

CCCCCNC(=O)c1ccc([N+](=O)[O-])cc1
inactive: [1] 7.35% | [2] -1.75% | [3] 3.75% | [4] 4.85% | [5] -1% | [6] 13.9%

O=S(Cc1ccccc1)/C(=C/NC(=S)N=Nc1c(O)[nH]c2ccccc12)c1ccccc1 (configuration not stated)
inactive: [1] 15.3% | [2] -11.1% | [3] 14.2% | [4] 33.2% | [5] -4.1% | [6] -3.1%

O=C(Nc1ccccn1)c1ccc([N+](=O)[O-])cc1
inactive: [1] 33% | [2] 7.95% | [3] 15.4% | [4] 5.45% | [5] -1.8% | [6] -2.4%

c1ccc2c(N=C(Nc3cccc4ccccc34)c3cccc4ccccc34)cccc2c1
inactive: [1] 20.4% | [2] 19.6% | [3] 35.8% | [4] 28.9% | [5] 17.3% | [6] 13.6%

CCOC(=O)C1(C(=O)OCC)CC(CCC#N)(CCC#N)C(=O)C(CCC#N)(CCC#N)C1
inactive: [1] -2.15% | [2] -5.5% | [3] 1.55% | [4] -3.1% | [5] -11.4% | [6] -26.8%

CCCCCSC1CCCC1
inactive: [1] 35% | [2] -10% | [3] 7.65% | [4] -2.2% | [5] 9.5% | [6] 28.7%

CN(C)CC1CCCC/C1=N/OC(=O)c1ccc(Cl)cc1 (configuration not stated)
inactive: [1] 0.15% | [2] 2.1% | [3] 10.9% | [4] 11.4% | [5] -4.6% | [6] 13.7%

N#CC1(C#N)C(c2ccccc2)C=CC12OCCCO2 (configuration not stated)
inactive: [1] 10.9% | [2] 6.75% | [3] 3.9% | [4] 32% | [5] -5.3% | [6] 23.2%

Cc1ccc(C(=O)NNC(=O)c2ccc3ccccc3c2)cc1
inactive: [1] -15.4% | [2] -19.4% | [3] 7% | [4] 10.2% | [5] -16.6% | [6] -12.9%

Nc1ccc(C(=O)NCCCC(=O)O)cc1
inactive: [1] -1.85% | [2] 19.2% | [3] -1.75% | [4] 0.85% | [5] -3.75% | [6] -14.6%

CCCCC(NC(=O)c1cnc2ccccc2n1)C(=O)O (configuration not stated)
inactive: [1] 22.2% | [2] 14% | [3] 15.3% | [4] 4.6% | [5] 22.3% | [6] 31.6%

N#CC12CC3(CCC1CCC1(C2)OCCO1)OCCO3 (configuration not stated)
inactive: [1] -13.8% | [2] 2.65% | [3] -3.9% | [4] -6.65% | [5] 4.3% | [6] -1%

C1=NC(c2ccccc2)=CN(C2CCCCCCC2)C1(c1ccccc1)C1CCCCCCC1 (configuration not stated)
inactive: [1] 40% | [3] 40.2% | [4] 45.6% | [5] 61.4% | [6] 50.4%
active: [2] 72.2%

CCCC(O)(c1ccccc1)c1ccccc1
inactive: [1] 5.4% | [2] 2.95% | [3] -2.95% | [4] -6.4% | [5] -4.5% | [6] 4.5%

CCCC(=O)OCc1ccc(Cl)cc1Cl
inactive: [1] 31.6% | [2] 13.3% | [3] 14.8% | [4] 7.75% | [5] 0% | [6] 13.9%

CCSc1ncnc2nc[nH]c12
inactive: [1] 9% | [2] -8.8% | [3] 4.4% | [4] -18.4% | [5] -9.55% | [6] 8.4%

Clc1ccc(CCc2ccncn2)c(Cl)c1
inactive: [1] 17.5% | [2] 16.1% | [3] 5.7% | [4] 17.7% | [5] 14.7% | [6] 51.6%

Cc1ccc(S(=O)(=O)CC(=O)CC(=O)C(=O)Nc2ccc(Cl)cc2C)cc1
inactive: [1] 11.2% | [2] -0.3% | [3] -7.95% | [4] -22.4% | [5] -0.75% | [6] 27.3%

C[N+]1(Cc2ccccc2)CCC(=O)CC1
inactive: [1] 4.05% | [2] -12.9% | [3] -7.1% | [4] -13.1% | [5] 10.9% | [6] -13.8%

O=C(CNc1ccccn1)Nn1cnc2ccc(S(=O)(=O)Nc3ccccn3)cc2c1=O
inactive: [1] 32.2% | [2] 28% | [3] 39.4% | [4] -1.1% | [5] 25.6% | [6] 22.6%

CCOC(=O)/C=C/c1cccc(F)c1
inactive: [1] 19.2% | [2] -5.25% | [3] 7.85% | [4] 12% | [5] 12.2% | [6] 10.5%

Cc1ccc2ccccc2c1Br
inactive: [1] -4.55% | [2] -0.85% | [3] 1.6% | [4] -14.8% | [5] -3.2% | [6] -8.55%

CCOC(=O)/C(C#N)=C/c1ccc(O)c(OC)c1
inactive: [1] 30.4% | [2] -8.5% | [3] 4.95% | [4] 14.5% | [5] 12.6% | [6] 23.3%
